Measurements taken from the supplement of paper PMC6555819.

Key:
Assay in all cases: PBM binding z-score (relative to random genomic background probes); higher = stronger binding; sequences stand for … in GC…GCGATTGACAGCGTAGAATGAAGG
[1] = test system: FXR:RXRa (NR concentration 270 nM, RXRa partner concentration 90 nM)
How it was run: (§1)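 Binding z-scores were set against random background probes. The data came from custom Agilent 4×180K protein-binding microarrays carrying double-stranded probes with 34-nt variable regions, incubated 1 h with ligand-free nuclear receptor dimers. Partner-specific antibodies detected binding, and scanned fluorescence was regression-normalized.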

[2] = test system: LXRa:RXRa (NR concentration 270 nM, RXRa partner concentration 90 nM)
How it was run: as §1

[3] = test system: LXRa homodimer (NR concentration 270 nM)
How it was run: as §1

[4] = test system: LXRb:RXRa (NR concentration 270 nM, RXRa partner concentration 90 nM)
How it was run: as §1

[5] = test system: LXRb homodimer (NR concentration 270 nM)
How it was run: as §1

[6] = test system: PPARa:RXRa (NR concentration 270 nM, RXRa partner concentration 90 nM)
How it was run: as §1

[7] = test system: PPARg:RXRa (NR concentration 180 nM, RXRa partner concentration 90 nM)
How it was run: as §1

[8] = test system: PPARg:RXRa 270nM:90nM, anti-RXR (NR concentration 270 nM, RXRa partner concentration 90 nM)
How it was run: as §1

[9] = test system: PPARg:RXRa 30nM:10nM, anti-RXR (NR concentration 30 nM, RXRa partner concentration 10 nM)
How it was run: as §1

[10] = test system: PPARg:RXRa 90nM:30nM, anti-RXR (NR concentration 90 nM, RXRa partner concentration 30 nM)
How it was run: as §1

[11] = test system: PPARg:RXRa DBDmut IVT, anti-RXR (DBD mutation: RXRa K156A/R161A, NR concentration 270 nM, RXRa partner concentration 90 nM)
How it was run: as §1

[12] = test system: PPARg:RXRa IVT, anti-PPARg (NR concentration 270 nM, RXRa partner concentration 90 nM)
How it was run: as §1

[13] = test system: PPARg DBDmut:RXRa IVT, anti-PPARg (DBD mutation: PPARg1 K132A/R137A, NR concentration 270 nM, RXRa partner concentration 90 nM)
How it was run: as §1

[14] = test system: PPARg DBDmut IVT, anti-PPARg (DBD mutation: PPARg1 K132A/R137A, NR concentration 270 nM)
How it was run: as §1

[15] = test system: PPARg homodimer (NR concentration 180 nM)
How it was run: as §1

[16] = test system: PXR:RXRa (NR concentration 270 nM, RXRa partner concentration 90 nM)
How it was run: as §1

[17] = test system: PXR homodimer (NR concentration 270 nM)
How it was run: as §1

[18] = test system: RARa:RXR (NR concentration 270 nM, RXRa partner concentration 90 nM)
How it was run: as §1

[19] = test system: RARa homodimer (NR concentration 270 nM)
How it was run: as §1

[20] = test system: RARb:RXRa (NR concentration 270 nM, RXRa partner concentration 90 nM)
How it was run: as §1

| Sequence | PBM binding z-score [1] | PBM binding z-score [2] | PBM binding z-score [3] | PBM binding z-score [4] | PBM binding z-score [5] | PBM binding z-score [6] | PBM binding z-score [7] | PBM binding z-score [8] | PBM binding z-score [9] | PBM binding z-score [10] | PBM binding z-score [11] | PBM binding z-score [12] | PBM binding z-score [13] | PBM binding z-score [14] | PBM binding z-score [15] | PBM binding z-score [16] | PBM binding z-score [17] | PBM binding z-score [18] | PBM binding z-score [19] | PBM binding z-score [20] |
| --- | --- | --- | --- | --- | --- | --- | --- | --- | --- | --- | --- | --- | --- | --- | --- | --- | --- | --- | --- | --- |
| CGTCAAAGTTCAACTAAGGTAACGTGAAGCACGC | 7.3 | 6.43 | 4.57 | 3.84 | 1.83 | 5.09 | 4.91 | 5.8 | 2.35 | 4.5 | 0.871 | 2.2 | 0.717 | 0.859 | 3.36 | 5.76 | 4.5 | 4.34 | 2.47 | 5.26 |
| ACTTACGGGTCAACGAGGTTCTAGCACGCGTATA | 6.65 | 4.04 | 0.325 | 3.66 | 0.336 | 5.59 | 5.12 | 4.83 | 1.82 | 3.67 | 3.33 | 3.8 | 1.11 | 0.889 | 2.64 | 4.32 | 0.435 | 4.17 | 0.866 | 4.12 |
| CGAACTAGGTCATTGAGAGGACAGTGAATAGTAA | 3.94 | 2.78 | 0.422 | 1.87 | -0.333 | 4.37 | 7.29 | 5.99 | 3.89 | 5.45 | 7.95 | 7.8 | 1.23 | 0.676 | 2.27 | 2.36 | 0.174 | 3.08 | -0.238 | 3.74 |
| ATCTTTAGGTAACCAAGTTCAGTGAATGCCGAAC | 0.613 | 1.14 | 0.896 | 0.862 | 1.2 | 0.968 | 0.323 | 0.52 | 0.251 | 0.342 | 2.35 | 1.85 | 1.09 | 1.61 | 0.811 | 2.06 | 1.53 | 1 | 0.564 | 1.31 |
| CTCGAAACGTCGGTTGAGGTGAGTATACGGATAA | 0.172 | -0.188 | -0.566 | -0.297 | -0.3 | -0.163 | 0.00135 | -0.342 | -0.256 | -0.221 | -0.197 | -0.061 | 0.192 | 0.207 | 0.264 | 0.0163 | -0.284 | 0.752 | -0.037 | 0.205 |
| TCTTGTAGATCAACAGGAGCTTAAGAAAGATCGA | -0.438 | -0.744 | -1.18 | -0.366 | -0.825 | 0.0739 | -0.318 | 0.847 | 2.14 | 1.43 | 1.16 | 0.103 | 0.548 | -0.235 | -1.17 | -0.361 | -0.82 | -0.535 | -0.604 | -0.522 |
| CCTGCTAGGTCATGGTCAGCTAGTCTACAGTATG | 3.74 | 2.28 | -0.0362 | 1.62 | -0.295 | 3.45 | 2.38 | 2.89 | 0.503 | 1.92 | 4.65 | 3.97 | 0.24 | -0.536 | 1.4 | 1.51 | -0.479 | 2.41 | -0.496 | 4.15 |
| TCATATAGGTAAATGCTAGGTGAAAGACCGATCT | 1.17 | 1.12 | 0.232 | 0.72 | -0.0647 | 1.48 | 1.22 | 2.38 | 3.79 | 2.96 | 3.73 | 2.45 | 1.16 | 1.31 | 1.02 | 0.594 | 0.174 | 0.931 | 0.867 | 0.44 |
| TAGCCTAGGTCATTCAAGGGCCAGTATAGAAAGC | 4.72 | 3.99 | 0.681 | 2.5 | 0.527 | 3.79 | 1.97 | 2.25 | 0.523 | 1.88 | 1.4 | 2.93 | 0.0741 | 0.0632 | 1.31 | 2.5 | 0.325 | 2.93 | 0.561 | 3.9 |
| TAGCCTAGGTCATTCAGAGGCCAGTATAGAAAGC | 4.56 | 3.63 | 0.829 | 2.82 | 0.598 | 3.63 | 2.34 | 2.29 | 0.542 | 1.47 | 1.43 | 2.85 | 0.547 | 0.364 | 2 | 2.58 | -0.166 | 3.25 | -0.206 | 4.09 |
| CCTACTGGGCCATTCAAAGGTCATTGATCATATG | 3.24 | 4.61 | 6.31 | 4.29 | 0.576 | 4.43 | 3.07 | 4.03 | 1.44 | 3.35 | 4.67 | 4.81 | -0.127 | -0.542 | 2.61 | 5 | 2.28 | 5.19 | 0.686 | 3.72 |
| TCTGCTAGGTCAACGATGGCCAGCTAATCTGCTA | 3.09 | 2.21 | -0.626 | 1.34 | -0.287 | 3 | 2.34 | 2.77 | 1.8 | 2.37 | 4.07 | 4.02 | 0.274 | -0.0746 | 0.165 | 0.871 | -1.29 | 1.9 | -0.648 | 3.94 |
| TCTGCTAGGTCAACGATGGTCACCTAATCTGCTA | 3.57 | 2.97 | 0.264 | 2.05 | -0.183 | 3.49 | 2.96 | 3.36 | 1.98 | 2.76 | 4.12 | 4.82 | 0.776 | 0.398 | 0.811 | 2.12 | -0.994 | 2.8 | -0.586 | 4.2 |
| ATTATTAGTTGAGACGAGGGCAACCGATAGGTTG | 1.13 | 0.675 | 1.08 | 0.406 | 0.941 | 0.603 | 0.713 | 0.504 | 0.68 | 0.781 | 0.469 | 1.43 | 1.76 | 1.3 | 1.77 | 1.72 | 1.69 | 1.4 | 2.49 | 1.48 |
| CGTCACAGTTCAAGGTAACGTAACAGAAAGCAGC | 2.2 | 1.91 | 0.443 | 1.52 | 0.237 | 2.46 | 1.29 | 1.19 | 0.243 | 0.61 | 0.275 | 1.23 | 0.33 | 0.734 | 0.946 | 1.93 | 0.75 | 1.78 | 0.462 | 2.73 |
| TCAGACAGGTGAAGGTAACTCGGGTACGCAGTCG | 1.07 | 2.93 | 0.00206 | 1.44 | -0.167 | 1.46 | 0.656 | 2.33 | 3.89 | 3.22 | 2.75 | 1.56 | -0.468 | -0.323 | 0.71 | 0.846 | 0.151 | 0.795 | 0.419 | 1.46 |
| CGTCCAAGGTCAGAGAGGTGAGTGAATGCCGAGT | 4.98 | 3.29 | 0.18 | 2.43 | 0.0466 | 4.06 | 2.73 | 2.95 | 0.53 | 1.78 | 2.79 | 3.19 | -0.199 | -0.145 | 3.3 | 3.15 | 1.96 | 3.43 | 0.424 | 4.78 |
